High-throughput results (PubChem BioAssay)
FMDV antiviral = High Throughput Screening for Foot and Mouth Disease Virus Antivirals. hit rate 1.2% among 410,000. AID 1159524, 2015. FMDV antiviral cell-based qHTS. Potency, µM (highest dose often 57.9 µM), actives largely listed as inhibitors; calls by dose curve; tested in HEK293T cells; further: read-out not given here; nearly all actives have a fitted effect of over 45% in size
Lassa entry inh = qHTS for Inhibitors of binding or entry into cells for Lassa Virus. Lassa virus pseudotype entry inhibition, cell reporter. Potency, µM (titrated, usually from 37.9 µM), actives largely listed as inhibitors. hit rate 1.2% among 300,000; calls by dose curve; tested in HEK293 cells; further: nearly all actives have a fitted effect of over 50% in size
Shiga inhibitor = A qHTS for Small Molecule Inhibitors of Shiga Toxin. Vero cells, Shiga toxin protein synthesis inhibition reporter. hit rate 9.2% among 290,000. inhibition, % at 38.7 µM; in the data active means inhibition mostly above about 28%, no sharp cut-off; inactive means mostly below about 43%
Cycloheximide cs = Cycloheximide Counterscreen for Small Molecule Inhibitors of Shiga Toxin; cell reporter, cycloheximide protein synthesis inhibition counterscreen; max response, %; hit rate 12% among 300,000; AID 2314, 2010; in the data active means max response mostly above about 13%, no sharp cut-off; inactive means mostly below about 14%; further: read at 38.3 µM for the half of the compounds with a filed dose
Marburg entry inh = qHTS for inhibitors of binding or entry into cells for Marburg Virus; Marburg virus pseudotyped entry inhibition, cell reporter; Potency, µM (titrated, usually from 37.8 µM), usual class: inhibitors; AID 540276, 2011; hit rate 1.8% among 300,000; calls by dose curve; tested in HEK293 cells
HCV inh = qHTS Assay for Inhibitors of Hepatitis C Virus (HCV); Huh7.5.1 HCVcc-Cre infection, luciferase reporter, 44 h; hit rate 3.4% among 340,000; Potency, µM (highest dose often 41.8 µM), hits mostly inhibitors; AID 651820, 2012; active means well fitted inhibition curve with a large enough effect; inconclusive means small, poorly fitted or top-dose-only effect, or another doubt; inactive means no such curve, though single readings can be large or run the other way
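A cell-based infection assay in which seeded cells (1,000 per well) receive test compound after 4 h, are inoculated with HCVcc-Cre at approximately 0.5 moi, and are incubated 44 h before luminescence detection.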
Large screens that a line does not name were inactive. Most compounds without a hit are left out; they make up all but 13% or so of the library.

CCOc1ccccc1NC(=O)c1ccc2c(O)c(S(=O)(=O)c3ccccc3)c(=O)[nH]c2c1	none (no result: Lassa entry inh, Shiga inhibitor, Cycloheximide cs, Marburg entry inh, HCV inh)
Cc1oc(C(C)(C)C)cc1C(=O)Nc1ccc2c(c1)OCCO2	Shiga inhibitor 101.7, Cycloheximide cs 52.7, HCV inh inconclusive
C#CCOCCOCCOCCNc1nc(N2CCN(C(=O)Cn3cc(CCCCN)nn3)CC2)nc(N2CCN(C(=O)Cn3cc(CCCN=C(N)N)nn3)CC2)n1	none (no result: Lassa entry inh, Shiga inhibitor, Cycloheximide cs, Marburg entry inh)
CC1CCCCN1C(=O)CSc1nc(-c2ccccc2)no1 (centres undefined)	none (no result: Shiga inhibitor, Cycloheximide cs, Marburg entry inh, HCV inh)
O=C(COc1ccc(F)cc1)N(Cc1cccs1)C1CCS(=O)(=O)C1 (centres undefined)	none (no result: Lassa entry inh, Marburg entry inh)
N#Cc1ccccc1NC(=O)CSc1nc(-c2ccccc2)cc(C(F)(F)F)c1C#N	none (no result: Shiga inhibitor, Cycloheximide cs, Marburg entry inh, HCV inh)
CCOc1ccccc1NC(=O)CC1SC(=N)N(c2ccccc2)C1=O (centres undefined)	none (no result: FMDV antiviral, Lassa entry inh, Marburg entry inh, HCV inh)
O=C(Nc1cccnc1)c1cc(S(=O)(=O)N2CCCCC2)c(Cl)cc1Cl	FMDV antiviral inconclusive (no result: Lassa entry inh)
CN1CCN(NC(=O)Nc2ccc(Br)cc2Cl)CC1	Cycloheximide cs 16, Marburg entry inh inconclusive
COc1ccc(NS(=O)(=O)c2ccc(C)c(C(=O)N(C)Cc3ccc(C)cc3)c2)cc1	Lassa entry inh 11.2µM, Marburg entry inh inconclusive (no result: Shiga inhibitor, Cycloheximide cs)
CCC(C)NC(=O)c1cc(Sc2nnc(C)s2)nc2ccccc12 (centres undefined)	none (no result: FMDV antiviral, Lassa entry inh, Marburg entry inh)
COc1ccc(NC(=O)Nc2ccc(N(C)C)cc2)cc1	Shiga inhibitor 97, Cycloheximide cs 30
COc1cc(C(=O)OCC(=O)N2c3ccccc3NC(=O)C2(C)C)ccc1OCC(C)C	FMDV antiviral inconclusive, Lassa entry inh inconclusive, Marburg entry inh inconclusive, HCV inh 6.31µM (no result: Shiga inhibitor, Cycloheximide cs)
Cc1c(-c2ccc(/C=N/NC(=O)C(=O)Nc3ccccc3F)o2)cccc1[N+](=O)[O-]	none (no result: Lassa entry inh, Marburg entry inh)
S=C(Nc1ccccc1)Nc1cccc(Cl)c1Cl	none (no result: Lassa entry inh, Marburg entry inh)
O=[N+]([O-])c1ccc(N/N=C2\CC3CC=CC23)c([N+](=O)[O-])c1 (centres undefined)	FMDV antiviral inconclusive, HCV inh 11µM
COc1ccc2oc(=O)c(C(=O)NCc3ccco3)cc2c1	Shiga inhibitor 85.2, Cycloheximide cs 25.4
CCOC(=O)c1ccc(NC(=S)Nc2ccc(Cl)cn2)cc1	none (no result: Lassa entry inh, Marburg entry inh)
CC12CNCC(C)(CN(C(c3ccccc3)c3ccccc3)C1)C2	FMDV antiviral inconclusive, Lassa entry inh 20µM, Marburg entry inh inconclusive, HCV inh inconclusive
O=C(CCSc1nc(-c2ccco2)cc(C(F)(F)F)n1)NCc1cccs1	HCV inh 10µM
COC(=O)c1ccccc1S(=O)(=O)N(Cc1cc2ccc(OC)cc2[nH]c1=O)CC1CCCO1 (centres undefined)	none
CC1=CC(=NOC(=O)c2cccc([N+](=O)[O-])c2)C=C(C)C1=O	Cycloheximide cs 23.0, HCV inh inconclusive
CN1CCN(CCCNC(=O)Cn2ncc3c4ccccc4n(C)c3c2=O)CC1	none (no result: Lassa entry inh, Marburg entry inh)
O=C(N/N=C/c1c(O)ccc2ccccc12)c1ccc(Br)o1	Lassa entry inh inconclusive, Cycloheximide cs 18, Marburg entry inh inconclusive, HCV inh 3.5µM
NC(=O)c1ccccc1NC(=O)/C=C/c1ccccc1	Shiga inhibitor 63, Cycloheximide cs 34, Marburg entry inh inconclusive
COc1ccc(-c2[nH]c3ccccc3c2SCCNC(=O)c2ccccc2)cc1	Lassa entry inh inconclusive, Marburg entry inh inconclusive, HCV inh 12.6µM
Cc1cccn2cc(-c3ccc(F)cc3)cc12	Lassa entry inh inconclusive, HCV inh inconclusive
COc1ccc(NC(=S)N2CCC(c3ccc(C)cc3)C2)cc1 (centres undefined)	Cycloheximide cs 14.3, Marburg entry inh inconclusive
CN(C(=O)COC(=O)c1ccc(Br)c([N+](=O)[O-])c1)c1c(N)n(Cc2ccccc2)c(=O)[nH]c1=O	Marburg entry inh inconclusive (no result: Shiga inhibitor, Cycloheximide cs)
Fc1ccccc1CCNCc1ccccc1	Marburg entry inh inconclusive
Cc1ccc(C(=O)OCC(=O)NC2CCCCC2)o1	Cycloheximide cs 15.0
Nc1ccccc1-c1nc2ccccc2s1	Shiga inhibitor 106, Cycloheximide cs 41, Marburg entry inh inconclusive
COc1ccc(OCCNC(=O)c2ccc(C)cc2)cc1	Shiga inhibitor 56.4, Cycloheximide cs 29.2, Marburg entry inh inconclusive
CCOc1cc(/C=N/NC(N)=S)cc(Br)c1OCc1ccccc1C	Lassa entry inh inconclusive, Marburg entry inh inconclusive, HCV inh 11µM
COc1ccc(-c2cc(C(=O)N3CCCCC3C)no2)cc1OC (centres undefined)	Marburg entry inh inconclusive (no result: Shiga inhibitor, Cycloheximide cs, HCV inh)
CC1CC(c2ccccc2)=Nc2ccccc2N1 (centres undefined)	Shiga inhibitor 54, Cycloheximide cs 46
Cc1cc2c(cc1C)NC1=C(N2)OC(c2cccc(O)c2)C1=O (centres undefined)	Cycloheximide cs 7.4 (no result: Lassa entry inh, Marburg entry inh)
CCc1c(C)c(C#N)c2nc3ccccc3n2c1NCc1ccco1	FMDV antiviral inconclusive, Marburg entry inh inconclusive
CN1CCCN(C(=O)CNC(=O)c2ccccc2F)CC1	none (no result: Shiga inhibitor, Cycloheximide cs)
COc1ccc(-c2nsc3c(SCc4ccccc4)ncnc23)cc1	Shiga inhibitor active, Cycloheximide cs 19.9
Cc1ccc(CNc2nc(C)cs2)cc1	Lassa entry inh inconclusive, Shiga inhibitor 75, Cycloheximide cs 40, Marburg entry inh inconclusive
NS(=O)(=O)c1ccc(NC(=S)N2CCN(c3ccccc3)CC2)cc1	Marburg entry inh inconclusive
O=C(c1ccco1)N1CCN(c2ccc(Cl)cc2)CC1	Lassa entry inh inconclusive, Shiga inhibitor 78.5, Cycloheximide cs 36.7, Marburg entry inh inconclusive
COc1cccc(CN(C)C(=O)c2ccc(COc3ccc(Cl)cc3)cc2)c1OC	Shiga inhibitor 86.8, Cycloheximide cs 67.0, HCV inh inconclusive
COC(=O)[C@@]1(Cc2ccc(F)cc2)[C@H]2c3cc(C(=O)N(C)C)n(Cc4ccccc4)c3C[C@H]2CN1C(=O)c1ccccc1	FMDV antiviral inconclusive, Lassa entry inh inconclusive, Marburg entry inh 13µM
CCOc1ccc(NC(=O)CN2C(=O)CSC(C)C2=O)cc1 (centres undefined)	Shiga inhibitor 112.7, Cycloheximide cs 40.9, HCV inh inconclusive
Fc1cc(Br)cc(F)c1NC(=S)N1CCOCC1	HCV inh inconclusive
CCC(CC)C(=O)c1c[nH]c(C(=O)NCc2ccccc2OC)c1	FMDV antiviral 40µM (no result: Lassa entry inh, Marburg entry inh)
S=C(NCCc1ccccc1)Nc1ccc(N2CCCCC2)cc1	Cycloheximide cs 20 (no result: Lassa entry inh, Marburg entry inh)
Cc1csc(NC(=O)c2ccc[nH]c2=O)n1	Cycloheximide cs 36 (no result: Lassa entry inh, Shiga inhibitor, Marburg entry inh)
O=C1/C(=C\c2cccs2)Sc2ccc3ccccc3c21	Lassa entry inh inconclusive, Shiga inhibitor 84, Cycloheximide cs 48, Marburg entry inh inconclusive, HCV inh inconclusive
COc1ccc(N2CCN(c3ncnc4c3cnn4-c3ccc(C)cc3C)CC2)cc1	FMDV antiviral inconclusive
